The list is not random: actives were taken first. Their share in the collection is about 3%.
BH1578 lux ind = induces V. cholerae light production without autoinducers | actives 0.16% (n = 350,000) | activation, % at 18.7 µM | V. cholerae BH1578 lux reporter, luminescence, 6 h; in the data active means activation mostly above about 9.7%, no sharp cut-off
GDH-TPI counter = GDH-TPI coupled enzyme inhibition counter-screen; GDH-TPI coupled enzyme counterscreen, NADH absorbance; inhibition, % at 4.8 µM; actives 1.2% (n = 360,000); AID 588335; in the data active means inhibition above about 30%
FBA Mtb inh = inhibitors of M. tuberculosis fructose-bisphosphate aldolase; P9WQA3; purified M. tuberculosis FBA, fluorescence read-out; inhibition, % at 1 µM; actives 2.3% (n = 360,000); AID 588726; in the data active means inhibition above about 27%
Target sequence (P9WQA3 whole entry, looked up): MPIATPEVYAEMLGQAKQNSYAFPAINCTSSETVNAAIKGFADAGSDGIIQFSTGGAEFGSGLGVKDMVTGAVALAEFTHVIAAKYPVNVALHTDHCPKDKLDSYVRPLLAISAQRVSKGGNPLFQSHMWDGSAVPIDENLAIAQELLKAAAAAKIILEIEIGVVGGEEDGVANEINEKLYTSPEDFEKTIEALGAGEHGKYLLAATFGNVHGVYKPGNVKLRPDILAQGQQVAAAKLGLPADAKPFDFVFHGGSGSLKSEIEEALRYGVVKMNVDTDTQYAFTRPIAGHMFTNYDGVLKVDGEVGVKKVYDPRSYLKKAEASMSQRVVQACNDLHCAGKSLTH
BioA inh = blocks M. tuberculosis BioA enzyme activity; actives 0.096% (n = 360,000); purified M. tuberculosis BioA enzyme, plate reader; inhibition, % at 9.99 µM; in the data active means inhibition above about 40%
Numbers stand for hits.

Results for O=C(Nc1ccc(-c2nc3ccccc3o2)c(O)c1)c1cc(-n2cnnc2)ccc1Cl ?
BH1578 lux ind: inactive; GDH-TPI counter: 42.5; FBA Mtb inh: inactive; BioA inh: inactive

Results for Cc1cc(=O)oc2cc(OCC(=O)N3CCN(c4ccccc4)CC3)ccc12 ?
BH1578 lux ind: inactive; GDH-TPI counter: inactive; FBA Mtb inh: inactive; BioA inh: inactive

What do the screens show for `CCOC(=O)CSc1ccc(-c2nc3ccccc3[nH]2)cn1`?
BH1578 lux ind: inactive; GDH-TPI counter: inactive; FBA Mtb inh: inactive; BioA inh: inactive

What do the screens show for `COc1ccc(N2CCN(c3cc(C)nc4ccc(OC)cc34)CC2)cc1`?
BH1578 lux ind: inactive; GDH-TPI counter: inactive; FBA Mtb inh: inactive; BioA inh: inactive

Results for Cc1cc(C(=O)Nc2cccc3c2O[C@H](CN(C)S(=O)(=O)c2ccc(F)cc2)[C@H](C)CN([C@@H](C)CO)C3=O)n(C)n1 ?
BioA inh: inactive

Results for CCC(C)n1c(O)c(C=NCCc2ccccc2)c(=O)[nH]c1=S (configuration not stated) ?
BH1578 lux ind: inactive; GDH-TPI counter: 55; FBA Mtb inh: inactive; BioA inh: inactive

Results for Cc1[nH]n2c(=O)cc(C(C)C)nc2c1-c1ccccc1 ?
BH1578 lux ind: inactive; GDH-TPI counter: inactive; FBA Mtb inh: inactive; BioA inh: inactive

What do the screens show for `COc1ccc2oc(C(=O)OCC(=O)NCc3ccccc3OC)c(C)c2c1`?
BH1578 lux ind: inactive; GDH-TPI counter: inactive; FBA Mtb inh: inactive; BioA inh: inactive

How did Cc1ccc2nc(/C(C#N)=C\c3cc(C)n(-c4cccc([N+](=O)[O-])c4)c3C)[nH]c2c1 do in these assays?
BH1578 lux ind: inactive; GDH-TPI counter: 31.6; FBA Mtb inh: inactive; BioA inh: inactive

How did CC1CCCCN1Cc1nc2ccccc2c(=O)[nH]1 (configuration not stated) do in these assays?
BH1578 lux ind: inactive; GDH-TPI counter: inactive; FBA Mtb inh: inactive; BioA inh: inactive

Results for Cc1cc(=O)oc2cc(O)cc(OCc3ccccc3)c12 ?
BH1578 lux ind: inactive; GDH-TPI counter: 31.0; FBA Mtb inh: active

What do the screens show for `Cc1ccccc1S(=O)(=O)N1CC[C@@H]2[C@@H](CO)Nc3ccc(-c4ccc(C#N)cc4)cc3[C@@H]21`?
BioA inh: inactive

Results for C[C@H]1CCCCO[C@H](CN(C)Cc2ccc(C(=O)O)cc2)[C@@H](C)CN([C@@H](C)CO)C(=O)c2cc(NC(=O)Nc3ccc(C(F)(F)F)cc3)ccc2O1 ?
BioA inh: inactive

Results for Cc1cc(=O)oc2c(C)c(OCC(=O)N3CCN(c4ccccc4)CC3)ccc12 ?
BH1578 lux ind: inactive; GDH-TPI counter: inactive; FBA Mtb inh: inactive; BioA inh: inactive

Results for CCOc1ccc(-c2nc(C#N)c(N3CCOCC3)o2)cc1 ?
BH1578 lux ind: inactive; GDH-TPI counter: inactive; FBA Mtb inh: 175.0; BioA inh: inactive

How did COc1ccc(/C=C/C(=O)Nc2ccccc2C(=O)O)cc1OC do in these assays?
BH1578 lux ind: inactive; GDH-TPI counter: 47; FBA Mtb inh: inactive; BioA inh: inactive

How did COC(=O)C[C@H]1C[C@H]2c3cc(NC(=O)Nc4ccc(C(F)(F)F)cc4)ccc3O[C@H]2[C@H](CO)O1 do in these assays?
BioA inh: inactive

Results for COc1ccc(/C=C/C(=O)Nc2cccc(C(C)=O)c2)cc1 ?
BH1578 lux ind: inactive; GDH-TPI counter: 33; FBA Mtb inh: inactive; BioA inh: inactive

How did CCOc1ccc(-c2nc(C#N)c(N3CCN(Cc4ccccc4)CC3)o2)cc1 do in these assays?
GDH-TPI counter: inactive; FBA Mtb inh: inactive; BioA inh: inactive

How did C[C@H](CO)N1C[C@H](C)[C@@H](CN(C)C(=O)Nc2ccc(F)cc2)Oc2cc(/C=C/c3ccccc3)ccc2S1(=O)=O do in these assays?
BioA inh: inactive

How did Cc1cc(=O)[nH]c2c(C)c(N)ccc12 do in these assays?
BH1578 lux ind: inactive; GDH-TPI counter: inactive; FBA Mtb inh: active; BioA inh: inactive

Results for COc1ccc2c(C)c(CC(=O)N3CCN(C(=O)C4COc5ccccc5O4)CC3)c(=O)oc2c1 (configuration not stated) ?
BH1578 lux ind: inactive; GDH-TPI counter: inactive; FBA Mtb inh: 144; BioA inh: inactive

Results for Cc1occc1C(=O)N/N=C/c1ccc2c(c1)OCO2 ?
BH1578 lux ind: inactive; GDH-TPI counter: 46; FBA Mtb inh: inactive

Results for CN(C)c1ccc(/C=N/NC(=O)c2ccco2)cc1 ?
BH1578 lux ind: inactive; GDH-TPI counter: 47.4; FBA Mtb inh: inactive; BioA inh: inactive

How did COC(=O)c1cc(=O)n2c(-c3ccccc3)csc2n1 do in these assays?
GDH-TPI counter: inactive; FBA Mtb inh: inactive; BioA inh: inactive

How did CN(C)c1ccc(/C=C2\SC(=O)N(CCc3nnc(N)s3)C2=O)cc1 do in these assays?
BH1578 lux ind: inactive; GDH-TPI counter: 31.6; FBA Mtb inh: inactive

How did C#CCn1c(=NC(=O)c2cccs2)sc2cccc(OC)c21 do in these assays?
BH1578 lux ind: inactive; GDH-TPI counter: 30.8; FBA Mtb inh: inactive; BioA inh: inactive

Results for COP(=O)(OC)c1nc(-c2ccc(C)cc2)oc1N1CCCCC1 ?
BH1578 lux ind: inactive; GDH-TPI counter: inactive; FBA Mtb inh: active

Results for CCCCCCSc1cc(-c2nc3cnccn3c2NCc2ccccc2)ccc1OC ?
BH1578 lux ind: inactive; GDH-TPI counter: inactive; FBA Mtb inh: inactive; BioA inh: inactive

Results for O=C(c1cccc(-c2cncc3nccn23)c1)N1CCOCC1 ?
BH1578 lux ind: inactive; GDH-TPI counter: inactive; FBA Mtb inh: active; BioA inh: inactive

How did Cc1ccccc1-n1c(O)c(/C=N/N2CCOCC2)c(=O)[nH]c1=S do in these assays?
BH1578 lux ind: inactive; GDH-TPI counter: inactive; FBA Mtb inh: inactive; BioA inh: inactive

What do the screens show for `CC(C)Cn1c(-c2ccc(C#N)cc2)nc2c1c(=O)[nH]c(=O)n2CC(C)C`?
BH1578 lux ind: inactive; GDH-TPI counter: inactive; FBA Mtb inh: active; BioA inh: inactive

How did COc1ccc(Nc2ccnc3ccccc23)cc1 do in these assays?
BH1578 lux ind: inactive; GDH-TPI counter: 32; FBA Mtb inh: inactive

Results for COc1cccc(-c2ccc3c(c2)[C@@H]2[C@@H](CCN2S(=O)(=O)c2cccc(OC)c2)[C@H](CO)N3)c1 ?
BioA inh: inactive

Results for COc1ccc2cc(C(=O)C3CCCN(C(=O)CCc4cnn(C)c4)C3)ccc2c1 (configuration not stated) ?
BH1578 lux ind: inactive; GDH-TPI counter: inactive; FBA Mtb inh: 126.7

How did CCN(CC)CCNC(=O)c1ccc(NC(=O)/C=C/c2cc(OC)c(OC)c(OC)c2)cc1 do in these assays?
BH1578 lux ind: inactive; GDH-TPI counter: 36; FBA Mtb inh: inactive; BioA inh: inactive

How did COc1ccc(NC(=O)N(C)C[C@H]2OCCCC[C@@H](C)Oc3ccc(NS(C)(=O)=O)cc3C(=O)N([C@H](C)CO)C[C@H]2C)cc1 do in these assays?
BioA inh: inactive

Results for COc1cc(/C=N/NC(=O)c2c(C)nc3ccc(Cl)cn23)cc(OC)c1OC ?
BH1578 lux ind: inactive; GDH-TPI counter: 36.0; FBA Mtb inh: inactive; BioA inh: inactive
